Screening results deposited in PubChem by National Center for Advancing Translational Sciences (NCATS).
GCN5L2 inh = blocks human GCN5L2 histone acetyltransferase; GCN5L2 HAT assay, ThioGlo1 CoA-SH fluorescence; Q92830; AID 504327; 390,000 compounds, 0.21% hits; Potency, µM (highest dose often 58.9 µM), for the others: top-dose activity change, negative = inhibition, hits mostly inhibitors
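GCN5L2 (20 nM) in 50mM HEPES pH 7.5, 0.1mM EDTA, 0.01% Tween-20 preincubated 15 min with compounds at room temperature. Reaction started with H3(1-25) 75uM, acetyl-CoA 70uM, ThioGlo1 50uM; CoA-thiol fluorescence (Ex340/Em540) read at 0 and 20 min.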
APEX1 inh = blocks human APE1 abasic DNA cleavage. recombinant APE1, TAMRA/BHQ-2 abasic DNA cleavage fluorescence. Potency, µM (top dose mostly 65.8 µM), for inactives: at the highest dose activity change, negative = inhibition, hits mostly inhibitors. P27695. 350,000 compounds, 0.35% hits. AID 2517;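 also: plate controls were vehicle for no effect and reference inhibitor for full effect; nearly all actives have a fitted effect of over 55% in size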
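APE1 at 0.75 nM final was preincubated with compound 15 min at room temperature, then 50 nM double-stranded THF abasic-site substrate (5'-TAMRA/3'-BHQ-2) was added. Fluorescence (ex 525/em 598 nm) was read kinetically; third-minus-first read gave activity.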
BLM inh = Bloom syndrome helicase (human) inhibition | P54132 | 350,000 compounds, 0.2% hits | Potency, µM (titrated, usually from 56.1 µM), without a hit: top-dose activity change, negative = inhibition, most hits filed as inhibitors | AID 2528 | recombinant BLM DNA unwinding, fluorescence dequenching;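 also: plate controls were vehicle for no effect and no enzyme for full effect; nearly all actives have a fitted effect of over 35% in size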
TDP1 inh = TDP1 (human) enzyme inhibition; 350,000 compounds, 0.28% hits; Q9NUW8; recombinant TDP1, AlphaScreen DNA substrate cleavage; Potency, µM (doses to about 130 µM), for the others: top-dose activity change, negative = inhibition, actives largely listed as inhibitors; AID 485290; also: nearly all actives have a fitted effect of over 40% in size
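Signal: AlphaScreen proximity between streptavidin donor and anti-FITC acceptor beads on intact substrate. Reaction: Tdp1 1 nM, substrate 15 nM final, 5 min RT after 15 min compound preincubation.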
RECQ1 inh-1 = inhibitors of human RECQ1 DNA helicase | AID 2549 | RECQ1 DNA unwinding, red fluorescence kinetic read | P46063 | Potency, µM (series often up to 57.3 µM), inactives show at the top dose activity, negative = inhibition, actives largely listed as inhibitors | 240,000 compounds, 0.54% hits;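 also: plate controls were vehicle for no effect and no enzyme for full effect; nearly all actives have a fitted effect of over 30% in size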
Target sequence (P46063 whole entry, looked up): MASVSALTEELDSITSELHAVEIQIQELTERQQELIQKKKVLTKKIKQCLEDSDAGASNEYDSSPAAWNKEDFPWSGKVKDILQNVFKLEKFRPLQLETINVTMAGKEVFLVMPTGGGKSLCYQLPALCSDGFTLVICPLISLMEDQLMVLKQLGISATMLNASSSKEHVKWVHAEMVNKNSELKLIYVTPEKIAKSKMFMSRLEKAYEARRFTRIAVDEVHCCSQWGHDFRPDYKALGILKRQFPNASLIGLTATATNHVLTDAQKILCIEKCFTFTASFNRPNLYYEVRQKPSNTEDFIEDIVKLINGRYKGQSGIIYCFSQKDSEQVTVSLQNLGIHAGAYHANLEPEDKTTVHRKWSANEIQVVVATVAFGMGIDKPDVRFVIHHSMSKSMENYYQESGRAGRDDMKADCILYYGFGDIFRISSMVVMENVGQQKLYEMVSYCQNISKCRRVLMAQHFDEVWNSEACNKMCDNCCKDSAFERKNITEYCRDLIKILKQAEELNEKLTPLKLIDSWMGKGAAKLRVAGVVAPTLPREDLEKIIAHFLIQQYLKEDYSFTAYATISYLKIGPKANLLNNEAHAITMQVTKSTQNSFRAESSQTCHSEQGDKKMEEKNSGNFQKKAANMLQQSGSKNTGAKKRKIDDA
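50 nM RECQ1T1 preincubated 15 min with compound in Tris pH 8.0 buffer with MgCl2, DTT, Tween-20 and 2.5 ug/ml poly(dI-dC); started with 200 nM TAMRA/BHQ-2 forked duplex and 2 mM ATP. Unwinding read as fluorescence (525/598 nm), two reads 2 h apart.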
RGS4 inhibitor = blocks human RGS4-accelerated GTP hydrolysis. P49798. Transcreener GDP fluorescence polarization, RGS4-accelerated GTP hydrolysis. Potency, µM (doses to about 114 µM), inactives show top-dose activity change, negative = inhibition, most hits filed as inhibitors. 390,000 compounds, 0.039% hits; also: nearly all actives have a fitted effect of over 75% in size
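MLSMR compounds (23 nl, pin-transferred) preincubated 10 min at room temperature with a 500nM (2x) first reagent, then RGS4 at 900nM (2x) plus Transcreener GDP mix added; fluorescence polarization (620/688 nm) read before and after 90 min at 30 °C.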
RECQ1 inh conf = confirmation of human RECQ1 helicase inhibitors; Potency, µM (highest dose often 229 µM), for inactives: at the highest dose activity change, negative = inhibition, most hits filed as inhibitors; shares compounds with RECQ1 inh-1; AID 2708; RECQ1 helicase DNA unwinding, fluorescence; 610 compounds, 28% hits; also: nearly all actives have a fitted effect of over 45% in size
RECQ1 ADP FP = displaces ADP in a fluorescence polarization counter-screen for RECQ1 hits; ADP fluorescence polarization displacement counterscreen; Potency, µM (top dose mostly 228 µM), for inactives: at the highest dose activity change, negative = inhibition, most hits filed as inhibitors; shares compounds with RECQ1 inh-1; 530 compounds, 27% hits; also: nearly all actives have a fitted effect of over 45% in size
RECQ1 inh-2 = RECQ1 helicase inhibition confirmed, round 2; Potency, µM (series often up to 119 µM), inactives show at the highest dose activity, negative = inhibition, actives largely listed as inhibitors; shares compounds with RECQ1 inh-1; AID 504841; recombinant RECQ1 DNA unwinding, red fluorescence; 1,100 compounds, 15% hits; also: nearly all actives have a fitted effect of over 50% in size
Active calls of the source: *; i = inactive; ? = inconclusive; / = no result shown; ! = a repeat was not active; [ ] = remark or other dose. Only some compounds are listed: those with a hit (about 0.87% of all), similar ones and a draw of the others. Calls follow the shape of the dose curve; as a rule, active = well fitted curve in the direction sought with a large enough effect; inconclusive = small, poorly fitted or top-dose-only effect, or another doubt; inactive = no such curve, though single readings can be large; an effect the other way counts as inactive or inconclusive. Unless noted, % is scaled to controls: 0 for no effect and ±100 for the full control effect; potency is read from the fitted curve at half-maximal effect.

SMILES	GCN5L2 inh	APEX1 inh	BLM inh	TDP1 inh	RECQ1 inh-1	RGS4 inhibitor	RECQ1 inh-2	others
CC(C)NC(=O)c1cnc2sc(N3CCCCCC3)nn2c1=O	-21%	/	-5%	1%	/	-9%	/
CNC(=O)C(C)N1c2cccc3cccc(c23)S1(=O)=O (stereo not drawn)	-3%	-1%	-4%	/	/	-15%	/
CC(NC(=O)/C(=C/c1cccc([N+](=O)[O-])c1)NC(=O)c1ccco1)C(=O)O (stereo not drawn)	23%	21%	2%	0%	-11%	4%	/	RECQ1 inh conf=0%;RECQ1 ADP FP=8%
CCOc1ccc2nc(SCC(=O)N3c4ccccc4Sc4ccccc43)sc2c1	5%	16%	0%	3%	-1%	-27%	/	RECQ1 inh conf=-7%;RECQ1 ADP FP=15%
Cc1cccc(C2=NN(c3ccccc3)[C@@H](C(=O)N3CCOC3=O)[C@@H]2c2ccc(Cl)cc2)c1	?	?	-11%[75.6 µM]	-6%[56.1 µM]	-17%	16%	/
N#CN=c1snc(-c2ccccc2)n1-c1ccc(Br)cc1	/	/	/	/	/	-2%	/
COCCn1c(C)cc(C(=O)COC(=O)c2cc3c(s2)CCC3)c1C	-12%	13µM*	-25%	/	?	-29%	?
Cc1ccc(S(=O)(=O)NNC(=O)Nc2ccc(Cl)cc2)cc1	2%	1%	-11%	3%	22µM*	8%	-18%
c1ccc(Cc2nnc3sc(-c4ccco4)nn23)cc1	-11%	-8%	-16%	-7%	?	-44%	?
COC(=O)CCC(=O)OC1(C)C(=O)C2=COC(c3ccc(OC)cc3)=CC2=C(Br)C1=O (stereo not drawn)	-5%	?	0%	-6%	?	-43%	56µM*
O=C(O)c1ccc2c3c(cccc13)C(=O)N(c1ccccc1)C2=O	-17%	?	-13%	/	?	13%	/
O=C1C=C[C@@H](O)[C@H]2[C@@H]3C(=O)N(Cc4ccccc4)C(=O)[C@@H]3CC[C@H]12	/	16%[12.4 µM]	2%[12.4 µM]	5%[21 µM]	-2%[11.5 µM]	/	/
Cc1ccc(NC(=O)c2cccc(OCc3c(C)noc3C)c2)cc1	-3%	-7%	-8%	4%	i	15%	/
COc1ccc(C(CC(=O)N2CCCC2)c2c(OC)cc(OC)c3c(-c4ccccc4)cc(=O)oc23)cc1 (stereo not drawn)	-12%	10µM*	?	7.9µM*	13µM*	-48%	20µM*
Cc1cccc(Nc2nc(C#N)nc(NC3CCCC3)n2)c1	/	/	/	-5%	/	/	/
CSc1nc2ccccc2cc1/C=C(\C#N)c1cccc(Cl)c1	?	16%	-3%	0%	13µM*	17%	-7%
NC(N)=NCCC[C@@H](N)C(=O)NCC(=O)N[C@@H](CC(=O)O)C(=O)N[C@@H](Cc1c[nH]c2ccccc12)C(=O)O	-21%	-3%	-4%	15%	-2%	/	/
Cc1cc(=O)oc2cc(OCc3ccc(C(=O)OCC(=O)N(C)C4CCS(=O)(=O)C4)cc3)ccc12 (stereo not drawn)	-2%	9%	-7%	-5%	i	-35%	/
CC1CCC/C(=C\Nc2ccc(O)cc2)C1=O (stereo not drawn)	-15%	-5%	-8%	4%	?	?	-28%
Cc1cc(C)n2[nH]c(=O)c(N=Nc3ccccc3)c2n1	-7%	-6%	-4%	4%	i	-20%	/
Clc1ccccc1N1CCN(c2ncnc3nc[nH]c23)CC1	-3%	-1%	-1%	3%	28µM*	3%	?
O=C(O)c1ccc(N2CCCCC2)cc1	2%	11%	-1%	9%	-17%	-3%	/
Cc1c2c(=O)n(-c3nc4ccccc4s3)nc-2cc(O)n1Cc1ccccc1	?	?	16µM*	10%	22µM*	?	-6%	RECQ1 inh conf=45µM*;RECQ1 ADP FP=48%[91.9 µM]
CCCCCCCC1=Cc2ccc(F)cc2C(C(C(C)=O)C(=O)OC)N1C(=O)OC (stereo not drawn)	/	-2%	-5%	4%	2%	/	/
O=C(/C=C/c1ccccc1)c1ccccc1	-8%	17%	-13%	6%	?	?	/
SMILES	GCN5L2 inh	APEX1 inh	BLM inh	TDP1 inh	RECQ1 inh-1	RGS4 inhibitor	RECQ1 inh-2	others
Cc1cc(C(=O)Nn2c(C3CCCCC3)nc3ccccc3c2=O)ccc1[N+](=O)[O-]	-2%	-6%	-7%	7%	25µM*	4%	-11%
O=C1SC(SCc2ccccc2)=N/C1=C\c1ccc(C(=O)O)cc1	-6%	1%	-6%	/	0%	-2%	/
CC(C)(C)C(=O)OCC(=O)[C@H]1CC[C@H]2[C@@H]3CCC4=CC(=O)CC[C@]4(C)[C@H]3CC[C@]12C	/	11%	/	/	/	/	/
C[C@@H]1CC[C@@]2(OC1)O[C@H]1C[C@H]3[C@@H]4CC[C@H]5C[C@@H](O)CC[C@]5(C)[C@H]4CC(=O)[C@]3(C)[C@H]1[C@@H]2C	/	-2%[21 µM]	/	/	/	/	/
Nc1ccc(-c2nc3ccc(C(=O)O)cc3s2)cc1	28µM*	?	-5%	79µM*	?	-20%	-28%
COc1ccccc1C1=Nn2c(nnc2-c2ccccc2C)SC1	/	-7%	-1%	10%	8%	/	/
COc1ccc(NC(=S)Nc2ccc3nc(C)c(C)nc3c2)cc1	-16%	-8%	-7%	3%	i	-33%	/
